Results taken from PubChem BioAssay (EPA / NIEHS).
“And” between values parts separate entries of the source, which are not always exact repeats. Equal values may be shown once. The source made the active and inactive calls. Rule for the calls: active = hit-call score of the fitted dose curve at least 0.9, where 1 is the maximum; inactive = score below 0.9.

Columns and labels:
[1] = read-out: Vascular endothelial growth factor receptor 2 (Homo sapiens) (UniProt P35968); assay: BSK_4H_VEGFRII: BioMAP Diversity Plus: 4H Assay for Vascular endothelial growth factor receptor 2 (VEGFR2) Biomarker Activity (AID 2283031); conditions: primary human endothelial cells (HUVEC); actives raise or lower the signal;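 for AC50: cell-surface VEGFR2 protein level quantified by ELISA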
Procedure, shortened: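 Measured by ELISA after 24 h of compound treatment: VEGFR2 on primary human umbilical vein endothelial cells, fitted in both directions relative to DMSO. Parallel cultures received SRB staining (560 nm) for overt cytotoxicity.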

[2] = read-out: Human Leukocyte Antigen - DR isotype (HLADR), HLA-DRA (gene 3122); assay: BSK_BE3C_HLADR: BioMAP Diversity Plus: BE3C Assay for Human Leukocyte Antigen - DR isotype (HLADR) Biomarker Activity (AID 2283032); conditions: primary human bronchial epithelial cells; actives raise or lower the signal
Procedure, shortened: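 Human primary bronchial epithelial cells in the BE3C system were exposed to chemicals for 24 h, after which HLA-DR levels were quantified by ELISA. Activity was fitted bidirectionally, gain or loss of signal, against DMSO as negative control and baseline.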

[3] = read-out: Vascular cell adhesion molecule 1 (VCAM1), VCAM1 (gene 7412); assay: BSK_4H_VCAM1: BioMAP Diversity Plus: 4H Assay for Vascular cell adhesion molecule 1 (VCAM1) Biomarker Activity (AID 2283033); conditions: primary human endothelial cells (HUVEC); actives raise or lower the signal;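 for outcome: cell-surface VCAM-1 protein measured by ELISA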
Procedure, shortened: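 Primary human umbilical vein endothelial cells were exposed to chemicals for 24 h, after which VCAM-1 was quantified by ELISA. Responses were fitted bidirectionally against DMSO as negative control and activity baseline.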

[4] = read-out: Interferon-gamma inducible Protein 10 (IP10), CXCL10 (gene 3627); assay: BSK_BE3C_IP10: BioMAP Diversity Plus: BE3C Assay for Interferon-gamma inducible Protein 10 (IP10) Biomarker Activity (AID 2283034); conditions: primary human bronchial epithelial cells; actives raise or lower the signal
Procedure, shortened: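 Human primary bronchial epithelial cells were exposed to chemicals for 24 hours, after which IP-10 levels were measured by ELISA. Data were fitted bidirectionally against DMSO, which served as the negative control and activity baseline.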

[5] = read-out: Monokine induced gamma interferon (MIG), CXCL9 (gene 4283); assay: BSK_BE3C_MIG: BioMAP Diversity Plus: BE3C Assay for Monokine induced gamma interferon (MIG) Biomarker Activity (AID 2283035); conditions: primary human bronchial epithelial cells; actives raise or lower the signal;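 for outcome: MIG protein measured by ELISA in BE3C cultures after 24 h of dosing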
Procedure, shortened: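 Primary human bronchial epithelial cells treated for 24 h; MIG levels measured by ELISA, fitted bidirectionally versus DMSO. Parallel SRB total-protein staining assessed cytotoxicity.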

[6] = read-out: Transforming growth factor beta 1 (TGFb1), TGFB1 (gene 7040); assay: BSK_BE3C_TGFb1: BioMAP Diversity Plus: BE3C Assay for Transforming growth factor beta 1 (TGFb1) Biomarker Activity (AID 2283036); conditions: primary human bronchial epithelial cells; actives raise or lower the signal
Procedure, shortened: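 Human primary bronchial epithelial cells (BE3C system) were dosed with chemical and TGF-b1 levels measured by ELISA at 24 h. Activity was fitted bidirectionally relative to DMSO negative control as baseline.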

[7] = read-out: Plasminogen activator inhibitor-1 (PAI1), SERPINE1 (gene 5054); assay: BSK_BE3C_PAI1: BioMAP Diversity Plus: BE3C Assay for Plasminogen activator inhibitor-1 (PAI1) Biomarker Activity (AID 2283037); conditions: primary human bronchial epithelial cells; actives raise or lower the signal
Procedure, shortened: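 Human primary bronchial epithelial cells were exposed to chemical for 24 h, then PAI-1 was quantified by ELISA. Activity was fitted bidirectionally relative to the DMSO negative control baseline.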

[8] = read-out: urokinase plasminogen activator (uPA), PLAU (gene 5328); assay: BSK_BE3C_uPA: BioMAP Diversity Plus: BE3C Assay for urokinase plasminogen activator (uPA) Biomarker Activity (AID 2283038); conditions: primary human bronchial epithelial cells; actives raise or lower the signal;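 for outcome: uPA protein level quantified by ELISA in cell cultures; uPA read one day after compound addition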
Procedure, shortened: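 ELISA for uPA on human primary bronchial epithelial cultures 24 h post-treatment, gain or loss against DMSO. Parallel SRB staining (0.1% after 10% TCA fixation, 560 nm) assessed overt cytotoxicity.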

[9] = read-out: Urokinase-type plasminogen activator receptor (uPAR), PLAUR (gene 5329); assay: BSK_BE3C_uPAR: BioMAP Diversity Plus: BE3C Assay for Urokinase-type plasminogen activator receptor (uPAR) Biomarker Activity (AID 2283039); conditions: primary human bronchial epithelial cells; actives raise or lower the signal;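 for outcome: cells exposed to compound for one day before measurement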
Procedure, shortened: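 Primary human bronchial epithelial cells were dosed with chemical and harvested 24 h later; uPAR was quantified by ELISA. Activity was fitted bidirectionally against DMSO as negative control and baseline.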

[10] = read-out: Interleukin-6 (IL6), IL6 (gene 3569); assay: BSK_CASM3C_IL6: BioMAP Diversity Plus: CASM3C Assay for Interleukin-6 (IL6) Biomarker Activity for (AID 2283040); conditions: primary human coronary artery smooth muscle cells; actives raise or lower the signal

## O=C(O)COc1nc(Cl)c(Cl)cc1Cl
[1]
  outcome: inactive
[2]
  outcome: inactive
[3]
  outcome: inactive
[4]
  outcome: inactive
[5]
  outcome: inactive
[6]
  AC50: 245 nM (active)
[7]
  outcome: inactive
[8]
  outcome: inactive
[9]
  outcome: inactive
[10]
  outcome: inactive

## COc1nc(NC(C)C)nc(NC(C)C)n1
[1]
  outcome: inactive
[2]
  outcome: inactive
[3]
  outcome: inactive
[5]
  outcome: inactive
[6]
  outcome: inactive
[7]
  outcome: inactive
[8]
  outcome: inactive
[9]
  AC50: 2.36 µM (active)
[10]
  outcome: inactive

## COP(=S)(OC)Oc1nc(Cl)c(Cl)cc1Cl
[1]
  outcome: inactive
[2]
  outcome: inactive
[5]
  outcome: inactive
[6]
  outcome: inactive
[7]
  outcome: inactive
[8]
  outcome: inactive
[9]
  outcome: inactive
[10]
  outcome: inactive

## CCCCNC(=O)OCC#CI
[1]
  AC50: 22.9 µM (active) and 32.7 µM (active)
[2]
  AC50: 28.8 µM (active) and 31.2 µM (active)
[3]
  AC50: 25.1 µM (active) and 21.8 µM (active)
[5]
  AC50: 37 µM (active) and 31.3 µM (active)
[6]
  AC50: 31.2 µM (active) and 32.1 µM (active)
[7]
  AC50: 30.1 µM (active)
[8]
  AC50: 32 µM (active) and 30.6 µM (active)
[9]
  AC50: 30 µM (active) and 30.4 µM (active)
[10]
  AC50: 32.3 µM (active) and 36.3 µM (active)

## CC(C)C1(C)N=C(c2nc3ccccc3cc2C(=O)O)NC1=O (stereo unspecified)
[1]
  outcome: inactive
[2]
  outcome: inactive
[3]
  outcome: inactive
[5]
  outcome: inactive
[6]
  outcome: inactive
[7]
  outcome: inactive
[8]
  outcome: inactive
[9]
  outcome: inactive
[10]
  outcome: inactive

## CS/C(C)=N/OC(=O)N(C)SN(C)C(=O)O/N=C(\C)SC
[1]
  AC50: 28.7 µM (active)
[2]
  AC50: 30.1 µM (active)
[3]
  AC50: 31.1 µM (active)
[5]
  outcome: inactive
[6]
  outcome: inactive
[7]
  outcome: inactive
[8]
  outcome: inactive
[9]
  outcome: inactive
[10]
  AC50: 35 µM (active)

## N#Cc1nn(-c2c(Cl)cc(C(F)(F)F)cc2Cl)c(N)c1S(=O)C(F)(F)F (stereo unspecified)
[1]
  AC50: 31.7 µM (active)
[2]
  AC50: 14.2 µM (active)
[3]
  AC50: 20 µM (active)
[5]
  AC50: 28.3 µM (active)
[6]
  outcome: inactive
[7]
  AC50: 20 µM (active)
[8]
  outcome: inactive
[9]
  outcome: inactive
[10]
  outcome: inactive

## CCOC(=O)C(Cl)Cc1cc(-n2nc(C)n(C(F)F)c2=O)c(F)cc1Cl (stereo unspecified)
[1]
  outcome: inactive
[2]
  outcome: inactive
[3]
  outcome: inactive
[5]
  outcome: inactive
[6]
  outcome: inactive
[7]
  outcome: inactive
[8]
  outcome: inactive
[9]
  outcome: inactive
[10]
  outcome: inactive

## CCCC1COC(Cn2cncn2)(c2ccc(Cl)cc2Cl)O1 (stereo unspecified)
[1]
  outcome: inactive
[2]
  outcome: inactive
[3]
  outcome: inactive
[5]
  outcome: inactive
[6]
  outcome: inactive
[7]
  outcome: inactive
[8]
  outcome: inactive
[9]
  outcome: inactive
[10]
  outcome: inactive

## C=CCC1=C(C)[C@@H](OC(=O)[C@@H]2[C@@H](C=C(C)C)C2(C)C)CC1=O
[1]
  AC50: 35.8 µM (active)
[2]
  AC50: 20 µM (active)
[3]
  outcome: inactive
[5]
  outcome: inactive
[6]
  outcome: inactive
[7]
  AC50: 29.5 µM (active)
[8]
  AC50: 26.7 µM (active)
[9]
  outcome: inactive
[10]
  outcome: inactive

## CC(C)Oc1cc(-n2nc(C(C)(C)C)oc2=O)c(Cl)cc1Cl
[1]
  AC50: 32.9 µM (active)
[2]
  AC50: 27.4 µM (active)
[3]
  AC50: 28.2 µM (active)
[5]
  outcome: inactive
[6]
  outcome: inactive
[7]
  AC50: 20 µM (active)
[8]
  AC50: 27.6 µM (active)
[9]
  outcome: inactive
[10]
  outcome: inactive

## CC1COC(Cn2cncn2)(c2ccc(Oc3ccc(Cl)cc3)cc2Cl)O1 (stereo unspecified)
[1]
  outcome: inactive
[2]
  AC50: 20 µM (active)
[3]
  AC50: 32.2 µM (active)
[5]
  AC50: 29.3 µM (active)
[6]
  outcome: inactive
[7]
  AC50: 20 µM (active)
[8]
  AC50: 20 µM (active)
[9]
  AC50: 30.3 µM (active)
[10]
  outcome: inactive

## CNC(=O)ON=CC(C)(C)SC
[1]
  outcome: inactive
[2]
  outcome: inactive
[3]
  outcome: inactive
[5]
  outcome: inactive
[6]
  outcome: inactive
[7]
  outcome: inactive
[8]
  outcome: inactive
[9]
  outcome: inactive
[10]
  outcome: inactive

## N#CC(CCc1ccc(Cl)cc1)(Cn1cncn1)c1ccccc1 (stereo unspecified)
[1]
  outcome: inactive
[2]
  AC50: 31.2 µM (active)
[3]
  outcome: inactive
[5]
  outcome: inactive
[6]
  outcome: inactive
[7]
  outcome: inactive
[8]
  outcome: inactive
[9]
  outcome: inactive
[10]
  outcome: inactive
